HT1080 IDH1KD tx: toxicity to HT-1080 IDH1 knockdown cells (counter line). HT-1080 IDH1 knockdown viability, ATP luminescence, 48 h. Potency, µM (series often up to 46.1 µM), for the others: at the top dose activity, negative = toxicity, actives largely listed as cytotoxic. actives 2% (n = 360,000);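 note: 0% = DMSO wells and -100% = cell-free medium wells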
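Knockdown cells (IDH1KD HT-1080) received compounds 2 h after plating at 750 cells/well and were kept 48 h at 37 °C in 5% FBS RPMI. A CellTiter-Glo luminescence read gave % activity for curve fitting.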
TGFb SMAD3 inh: blocks TGF-b signaling | actives 1.2% (n = 410,000) | HepG2 CAGA-GFP TGF-b/SMAD3 reporter, GFP fluorescence, 18 h; TGF-beta stimulated, 500 pg/mL final | Potency, µM (top dose mostly 46.1 µM), for the others: at the highest dose activity, negative = inhibition, most hits filed as inhibitors; note: % is set by controls: 0 for no effect and ±100 for the full control effect; nearly all actives have a fitted effect of over 65% in size
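Smad-responsive CAGA-GFP expression was quantified in HEPG2 cells exposed to compounds and 500 pg/mL final TGF-beta for 18 h at 37 degrees C; unstimulated wells defined full inhibition.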
HepG2 tox: kills HepG2 cells in TGF-b inhibitor counter-screen; HepG2 CAGA-GFP viability, ATP luminescence, 18 h; Potency, µM (highest dose often 46.1 µM), for the others: top-dose activity change, negative = cytotoxicity, actives largely listed as cytotoxic; actives 0.76% (n = 410,000)
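HepG2 CAGA-GFP cells (1000/well, DMEM with 1% FBS) received compound, then TGF-beta at 500 pg/mL final, and were incubated 18 hours at 37 degrees C. Viability was read by CellTiter-Glo luminescence. Media-only wells were set as complete cell-killing and DMSO as no toxicity.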
ATXN2 expr inh: ATXN2 expression inhibition; actives 0.72% (n = 360,000); HEK-293 ATXN2-luciferase reporter, luminescence, 24 h; Potency, µM (highest dose often 57 µM), without a hit: at the highest dose activity change, negative = inhibition, hits mostly inhibitors; note: % is set by controls: 0 for no effect and ±100 for the full control effect; nearly all actives have a fitted effect of over 55% in size
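ATXN2-luciferase reporter cells (luciferase flanked by upstream and downstream ATXN2 gene portions) were treated 24 h at 37 °C with compounds at up to 57 uM. SteadyGlo luminescence gave expression; GF-AFC fluorescence gave viability.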
S2 tox: reduces viability in counter-screen for ATXN expression inhibitors; actives 0.49% (n = 400,000); Potency, µM (doses to about 56.7 µM), most hits filed as cytotoxic; S2 cells (HEK-293 line with an ATXN2-luciferase reporter) viability, CellTiter-Fluor protease fluorescence, 24 h; AID 651635; note: nearly all actives have a fitted effect of over 40% in size
HT1080-NT tox: kills 2HG-producing HT-1080-NT fibrosarcoma cells; HT-1080-NT fibrosarcoma viability, CellTiter-Glo ATP luminescence, 48 h; Potency, µM (titrated, usually from 46.1 µM), without a hit: top-dose activity, negative = less viability, usual class: cytotoxic; actives 1.6% (n = 360,000); AID 686970;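 note: NT is the 2HG producing partner of a matched IDH1 knockdown line; 0% = DMSO-treated cells and -100% = media-only wells without cells; nearly all actives have a fitted effect of over 55% in size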
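Viability by CellTiter-Glo luminescence after 48 h compound exposure at 37C of HT-1080-NT cells (750/well, RPMI, 5% FBS). % activity scaled between DMSO wells and medium-only wells, then curve-fitted and categorized by curve class.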
* hit, by the source's call; i = inactive; ? = inconclusive; . = no result shown. Most compounds without a hit are left out; they make up all but 3.8% or so of the library. Calls come from the whole dose curve; as a rule, active = well fitted curve in the direction sought with a large enough effect; inconclusive = small, poorly fitted or top-dose-only effect, or another doubt; inactive = no such curve, though single readings can be large; an effect the other way counts as inactive or inconclusive. Potency is the fitted concentration of half-maximal effect.

SMILES	HT1080 IDH1KD tx	TGFb SMAD3 inh	HepG2 tox	ATXN2 expr inh	S2 tox	HT1080-NT tox
CC(=O)Oc1ccc2nonc2c1OC(C)=O	.	-13%	-3%	.	.	.
COCCNC(=O)c1cc2sc3ccccc3c2s1	-4%	12%	-11%	34%	i	-3%
O=C(CNC(=S)N(Cc1ccccc1)Cc1ccccc1F)NCCc1ccc(Cl)cc1	16µM*	?	-31%	-18%	i	16µM*
O=C(CSc1nc(-c2ccccc2)[nH]c1-c1ccccc1)Nc1ccc2c(c1)OCO2	.	11µM*	-47%	20µM*	?	.
O=C1C=CCC(/C=C/c2ccccc2)O1 (stereo not drawn)	?	?	13µM*	5µM*	?	?
Cc1[nH]nc(-c2ccc(O)c(C)c2O)c1-c1cnn(-c2ccccc2)c1	4%	7.1µM*	-10%	?	?	3%
O=C(COc1ccc([N+](=O)[O-])cc1)N1CCC(c2nc3ccccc3s2)CC1	.	?	-33%	-38%	?	.
COc1cccc(N2CC(NC(=O)COc3ccc4ccccc4c3)CC2=O)c1 (stereo not drawn)	.	-14%	-18%	.	.	.
CCN1CCc2c(sc(-n3cccc3)c2C(C)NC(=O)Nc2cc(Cl)c(OC)cc2OC)C1 (stereo not drawn)	.	?	-48%	.	.	.
Cc1cccc2cc(C#N)c(SCCN3CCCCC3)nc12	?	?	-21%	25µM*	i	?
Cn1c(=O)[nH]c(=O)c2c1nc(CN1CCN(c3cccc(Cl)c3)CC1)n2CCCc1ccccc1	-2%	?	-54%	-24%	i	-1%
Cc1[nH][nH]c(=O)c1C(c1c(C)[nH][nH]c1=O)c1cn(Cc2ccc(F)cc2)c2ccccc12	?	-3%	-21%	-27%	i	-29%
CN(C(=O)COC(=O)c1ccc(-c2ccc(O)cc2)cc1)C1CCS(=O)(=O)C1 (stereo not drawn)	18µM*	-11%	-2%	-14%	i	6.5µM*
NNC(=O)Nc1cccc(C(F)(F)F)c1	13%	14%	2%	-5%	i	8%
COc1ccccc1N1CCN(C(=O)c2ccc(Cl)c(S(=O)(=O)NCc3ccco3)c2)CC1	7.1µM*	-7%	-14%	-25%	i	8.9µM*
Cc1ccc2nccnc2c1	.	8.9µM*	5.6µM*	.	.	.
O=[N+]([O-])c1ccc2c(c1)Cc1cc(F)ccc1-2	30%	-6%	-6%	1%	i	?
CC(C)C(=O)OCc1cccc(OC(=O)[C@@H]2N3C(=O)[C@@H](NC(=O)Cc4ccccc4)[C@H]3SC2(C)C)c1	.	.	.	5%	?	.
Cc1ccc(O)c(Cc2cc(C)cc(Cc3cc(C)ccc3O)c2O)c1	?	22µM*	-89%	.	?	-18%
CN(C)CCn1c2ccccc2c2nc3ccc([N+](=O)[O-])cc3cc21	?	?	-6%	3.2µM*	i	-12%
COc1ccc(OCC(=O)Nc2ccc3c(c2)N(C)C(=O)c2ccccc2S3)cc1	.	-11%	-11%	?	?	.
CC1=CC(C)(C)Nc2ccc(OC(=O)CN3C(=O)c4ccccc4C3=O)cc21	?	-14%	18µM*	28µM*	.	?
COc1cc(-c2noc(C)c2C#Cc2ccccn2)cc(OC)c1OC	2.1µM*	?	3%	-16%	?	1.6µM*
COc1ccccc1/C=C/C(=O)OCC(=O)Nc1ccc(Cl)cn1	-4%	-11%	-18%	25µM*	i	-8%
O=P(O)(O)OC(Cn1cncn1)(Cn1cncn1)c1ccc(F)cc1F	.	.	.	.	i	.
SMILES	HT1080 IDH1KD tx	TGFb SMAD3 inh	HepG2 tox	ATXN2 expr inh	S2 tox	HT1080-NT tox
Cc1ccc(-n2c(C)cc(/C=C3\SC(=O)NC3=O)c2C)cc1	-1%	-20%	-2%	78%	i	2%
COc1ccc(CC2=NN3C([C@@H](CCc4ccccc4)[C@@H](C)O)=NC(C)C3C(=O)N2)cc1OC (stereo partly drawn)	.	.	.	43%	.	.
COCc1ccc(CN2CCOc3ccc(C4=Cc5ccccc5C4)cc3C2)o1	.	.	.	.	i	.
CN1CCN(CC(O)Cn2c3ccccc3c3ccccc32)CC1 (stereo not drawn)	5%	7%	-1%	.	i	-22%
O=C(CCN1C(=O)/C(=C/c2ccccc2Cl)SC1=S)Nc1ccccn1	0%	-11%	-30%	.	i	-3%
COc1ccc(S(=O)(=O)N(C)CC(=O)NC2CC2)cc1	1%	8%	18µM*	4%	i	3%
CCNc1nc(N)nc(-c2cc(Cl)ccc2O)n1	23µM*	?	6%	81%	i	16µM*

High-throughput results from PubChem.
